Sampled rows, rich in hits. Any-hit rate of the full collection: about 2.4%.
Pol iota inh – qHTS for Inhibitors of Polymerase Iota; Pol iota fluorescent replication assay, 10 min; AID 588590, 2011; DNA polymerase iota (Homo sapiens), Q9UNA4; Potency, µM (highest dose often 115 µM), without a hit: top-dose activity, negative = inhibition, usual class: inhibitors; actives 1% (n = 390,000)
Target sequence (Q9UNA4 whole entry, looked up): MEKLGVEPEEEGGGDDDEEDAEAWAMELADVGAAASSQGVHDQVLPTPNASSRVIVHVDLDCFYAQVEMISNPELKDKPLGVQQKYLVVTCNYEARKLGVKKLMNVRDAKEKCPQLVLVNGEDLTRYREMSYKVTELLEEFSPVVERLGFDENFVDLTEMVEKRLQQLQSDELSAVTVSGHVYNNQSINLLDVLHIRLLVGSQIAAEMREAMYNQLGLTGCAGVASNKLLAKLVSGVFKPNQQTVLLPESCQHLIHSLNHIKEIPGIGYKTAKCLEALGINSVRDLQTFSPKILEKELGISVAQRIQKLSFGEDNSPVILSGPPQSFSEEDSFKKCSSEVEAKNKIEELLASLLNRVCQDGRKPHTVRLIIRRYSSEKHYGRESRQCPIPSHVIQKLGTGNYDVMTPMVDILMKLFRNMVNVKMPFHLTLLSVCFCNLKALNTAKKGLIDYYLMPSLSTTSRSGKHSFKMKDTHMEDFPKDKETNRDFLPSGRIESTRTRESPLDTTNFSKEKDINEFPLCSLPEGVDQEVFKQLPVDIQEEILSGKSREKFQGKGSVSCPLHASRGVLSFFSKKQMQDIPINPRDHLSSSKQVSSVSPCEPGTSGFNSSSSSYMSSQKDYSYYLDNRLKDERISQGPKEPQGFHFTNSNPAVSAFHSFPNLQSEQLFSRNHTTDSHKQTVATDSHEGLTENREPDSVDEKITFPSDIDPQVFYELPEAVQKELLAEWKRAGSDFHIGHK
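Fluorescent replication assay read twice, at 0 min and 10 min after adding 50 nM (final) substrate. Enzyme (10 nM) and compounds were first incubated 15 min at room temperature; enzyme-free buffer wells were negative controls.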
POLB inh – qHTS Assay for Inhibitors of DNA Polymerase Beta; AID 485314, 2010; actives 1.3% (n = 340,000); Pol beta primer extension/strand displacement, fluorescence kinetic; Potency, µM (titrated, usually from 114 µM), for inactives: at the top dose activity change, negative = inhibition, most hits filed as inhibitors; P06746; note: % is set by controls: 0 for no effect and ±100 for the full control effect
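Kinetic readout of DNA synthesis with strand displacement by Pol beta. Compound and 10 nM enzyme sit 15 min at room temperature; 50 nM substrate starts the reaction, read immediately and at 10 min.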
Pol kappa inh – qHTS for Inhibitors of Polymerase Kappa; actives 0.53% (n = 400,000); purified Pol kappa, fluorescent DNA synthesis assay, 10 min; DNA polymerase kappa (Homo sapiens), Q9UBT6; Potency, µM (top dose mostly 107 µM), for the others: top-dose activity, negative = inhibition, actives largely listed as inhibitors; note: % is set by controls: 0 for no effect and ±100 for the full control effect
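Here, compound and 10 nM enzyme are combined for 15 min at room temperature; adding 50 nM substrate (final) starts DNA synthesis, tracked by fluorescence at 0 and 10 min against buffer-only wells.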
WRN inhibitor – qHTS for Inhibitors of WRN Helicase; Potency, µM (series often up to 114 µM), inactives show at the top dose activity change, negative = inhibition, usual class: inhibitors; actives 0.46% (n = 360,000); Bifunctional 3'-5' exonuclease/ATP-dependent helicase WRN (Homo sapiens), Q14191; WRN helicase unwinding, fluorescent forked duplex, kinetic; note: % is set by controls: 0 for no effect and ±100 for the full control effect; nearly all actives have a fitted effect of over 55% in size
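Kinetic red-fluorescence monitoring (525/598 nm) tracks WRN helicase activity after 100 nM fluorophore-quencher forked duplex and 2 mM ATP are added to 20 nM enzyme pretreated 15 min at room temperature with compound.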
FEN1 inhibitor – qHTS Assay for the Inhibitors of Human Flap endonuclease 1 (FEN1). Recombinant FEN1 flap cleavage, fluorescence, 15 min. Potency, µM (top dose mostly 114 µM), for inactives: at the highest dose activity change, negative = inhibition, most hits filed as inhibitors. actives 0.35% (n = 390,000). P39748; note: % is set by controls: 0 for no effect and ±100 for the full control effect; nearly all actives have a fitted effect of over 65% in size
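Concentration–response screening of FEN1 (10 nM): 15 min compound preincubation at room temperature, reaction started with 50 nM substrate and read at 0 and 15 min. Corrected, normalized data were fitted by a four-parameter Hill equation.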
Pol eta inh – qHTS for Inhibitors of Polymerase Eta; DNA polymerase eta (Homo sapiens), Q9Y253; recombinant Pol eta, fluorescent DNA replication assay; Potency, µM (titrated, usually from 114 µM), inactives show top-dose activity change, negative = inhibition, usual class: inhibitors; actives 1.2% (n = 390,000); AID 588591, 2011; note: % is set by controls: 0 for no effect and ±100 for the full control effect
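Pol eta (10 nM) was preincubated with compounds for 15 min at room temperature, after which fluorescent replication substrate (50 nM final) was added to start the reaction. Fluorescence was read kinetically at 0 and 10 min.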
The depositor's hits bear a star; ? = inconclusive; / = no result given; ! = repeats disagree; [ ] = remark or other dose. Calls come from the whole dose curve; as a rule, active = well fitted curve in the direction sought with a large enough effect; inconclusive = small, poorly fitted or top-dose-only effect, or another doubt; inactive = no such curve, though single readings can be large; an effect the other way counts as inactive or inconclusive. Potency is the fitted concentration of half-maximal effect.

SMILES	Pol iota inh	POLB inh	Pol kappa inh	WRN inhibitor	FEN1 inhibitor	Pol eta inh
COc1cccc(N2CCN(C(=O)c3ccc(Cn4c(=O)[nH]c5cc(OC)c(OC)cc5c4=O)cc3)CC2)c1	-18%	19%	-3%	/	-9%	-4%
Cc1ccc(CNC(=O)c2ccc3c(=O)[nH]c4c(C(=O)NCC5CCCO5)sc(=S)n4c3c2)cc1 (stereo unspecified)	24%	-2%	-15%	-13%	?	-24%
O=C(Nc1cccnc1)c1cc2c(ccc3ccccc32)o1	50µM*	32µM*	?	?	-23%	?
COc1cc(/C=N/NC(=O)c2ccc(-c3ccccc3)cc2)cc(OC)c1OC	?	35µM*	?	-23%[57.1 µM]	8%	?
COc1ccc(-c2cc3ncc(C)n3c(Nc3ncccc3C(N)=O)n2)cc1OC	/	/	-15%[60.1 µM]	/	?	/
COc1cccc(C2C3=C(N=c4s/c(=C\c5ccc(OCC(=O)O)cc5)c(=O)n42)c2ccccc2CC3)c1 (stereo unspecified)	-4%	?	-16%	-20%	-17%	89µM*
COc1cc(OC)c(NC(=O)c2cn(C)c(=O)c3cc(OC)c(OC)cc23)cc1Cl	30%	9%	-20%	/	-7%	56µM*
COc1ccc(NC(=O)N2CC[C@@]3(CCCN(C(C)=O)C3)C2)cc1	/	/	9%[60.1 µM]	/	/	/
O=C(Nc1ccc(O)cc1C(=O)O)c1ccc2c(c1)C(=O)N(Cc1ccco1)C2=O	?	?	-28%	?	?	40µM*
CCn1c(=O)n(CC)c2cc(N3CCCCC3)c(NC(=O)Nc3ccccc3C(F)(F)F)cc21	28%	11%	-2%	/	-12%	-19%
NC(=O)N(CCC(=O)O)c1ccccc1	-11%	20µM*	-4%	-3%	-1%	?
Cc1ccccc1CNC(=O)C1CCCN(c2nnc(C)c3c(C)n(-c4ccccc4)nc23)C1 (stereo unspecified)	2%	?	-11%	-11%[57.1 µM]	?	?
CC(=O)OC1(C(F)(F)F)Oc2ccccc2NC1=O (stereo unspecified)	-8%	79µM*	-9%	-2%	?	-4%
Cc1ccccc1NC(=O)c1nc2nccc(C)n2n1	/	-4%	/	/	/	/
Cc1ccc(C)c(-n2nnc(-c3nc(-c4ccc(Cl)cc4)no3)c2N)c1	-14%	30%	6%	/	-2%	-8%
COc1ccc(C(=O)CSc2ccc(-c3ccco3)nn2)cc1	?	14µM*	-24%	-25%	-3%	?
CCn1c(C(=O)NCc2cc(Br)ccc2OC)cc2oc3ccccc3c21	3%	-24%	-5%	/	1%	/
NCC[C@H](O)C(=O)N[C@@H]1C[C@H](N)[C@@H](O[C@H]2O[C@H](CN)CC[C@H]2N)[C@H](O)[C@H]1O[C@H]1O[C@H](CO)[C@@H](O)[C@H](N)[C@H]1O	/	/	3%[19.4 µM]	/	/	/
CC(C)Oc1ccc(CNC(=O)c2ccc3c(c2)N(C)C(=O)C2CCCCN32)cc1 (stereo unspecified)	-5%	13%	-7%[60.1 µM]	/	3%	-16%
COc1ccc(CCNc2oc(/C=C/c3cc(OC)c(OC)c(OC)c3)nc2C#N)cc1OC	0%	-1%	-11%	/	-16%	-9%
O=C(N/N=C/c1ccncc1)c1cc2c(ccc3ccccc32)o1	9%	1%	-2%	-7%	-18%	?
CCCCCCCCc1nnc(NC(=O)c2ccco2)s1	-3%	35µM*	-7%	-23%[57.1 µM]	-5%	-12%
Cc1cccn2c(=O)c3cc(S(=O)(=O)c4ccccc4)c(=N)n(Cc4ccc(F)cc4)c3nc12	15%	11%	3%	1%	-17%	-18%
O=C(O)c1cc(Cl)c2c(c1)OCO2	?	?	-39%	-11%	-16%	22µM*
Cc1ncc(CO)c(/C=N/NC(=O)c2cc(O)c(O)c(O)c2)c1O	/	0.32µM*	/	/	/	/
SMILES	Pol iota inh	POLB inh	Pol kappa inh	WRN inhibitor	FEN1 inhibitor	Pol eta inh
CCc1ccc(-n2c(=O)c3c(C)c(C)sc3n(CC(=O)NCc3ccc(C)cc3)c2=O)cc1	7%	1%	11%	/	-3%	/
CSc1ccc(/C=N\Nc2nncn2N)cc1	5.6µM*	3%	-4%	10%	?	-22%
CCOc1ccc(-c2nnc(SCC(=O)Nc3cccc(C#N)c3)o2)cc1	?	?	-5%	/	-14%	-3%
Cc1ccc(C(=O)NC2(C(F)(F)F)N=C(c3ccccc3)N(C3CCCCC3)C2=O)cc1 (stereo unspecified)	-15%	-1%	-2%	/	-20%	-20%
Cc1sc(-n2cccc2)c(C(=O)O)c1C	?	?	-32%	-24%[57.1 µM]	-2%	89µM*
N#C/C(=C(/O)c1ccc(-c2cccc([N+](=O)[O-])c2)o1)c1nc2ccccc2s1	50µM*	-23%	?	-31%[57.1 µM]	-10%	18µM*
C[n+]1cccc2ccc3c(c21)OC(N)=C(C#N)C3c1ccccc1 (stereo unspecified)	18µM*	3%	-16%	-5%	-10%	-3%
Cc1ccc(C(=O)N[C@H](C(=O)OCc2cc(=O)n3c(n2)sc2ccccc23)C(C)C)cc1	?	14µM*	?	-14%	1%	?
CCc1ccc(NC(=O)CSc2nc3n[nH]c(C)c3c(=N)n2-c2ccccc2C)cc1	89µM*	6%	-16%[60.1 µM]	/	-4%	16%
CCc1ccc(NC(=O)CN2C(=O)C3CCCN3c3ccc(S(=O)(=O)N(CC)CC)cc32)cc1 (stereo unspecified)	3%	-27%	-13%	/	2%	-12%
Cc1c(NS(=O)(=O)c2cccc(C(=O)NCc3ccco3)c2)c(=O)n(-c2ccccc2)n1C	35µM*	/	-36%	?	?	?
COc1ccccc1CCNC(=O)C(=O)NCC(c1ccco1)S(=O)(=O)c1cccs1 (stereo unspecified)	28%	17%	-3%[60.1 µM]	/	-12%	-18%
CC(=O)c1c(C)nc(-c2ccc(Cl)cc2)nc1N	50%	1%	-5%	1%	13%	-12%
CCc1ccc2c(c1)cc(CN(C(=S)Nc1cccc(C)c1)C1CC1)c1nnnn12	100µM*	2%	-14%	-2%[57.1 µM]	-1%	2%
CN(Cc1ccccc1)C(=O)C1CCC(CNS(=O)(=O)c2ccc3c(c2)CCCC(=O)N3)CC1 (stereo unspecified)	?	0%	-2%	/	23%	-13%
O=C1Cc2cccc(=O)c(O)c2C(=O)O1	/	/	/	-20%	/	8.9µM*

Source: PubChem BioAssay
